# CF NFkB inh – blocks PAF-induced NF-kB reporter in cystic fibrosis cells; AID 588850; inhibition, % at 5 µM; 360,000 compounds, 0.86% hits; KKLEB NF-kB-GFP reporter, GFP fluorescence overnight;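 active = at least 50% inhibition at 5 µM, scaled per plate between neutral and stimulator controls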;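 also: PAF is a Pseudomonas aeruginosa culture filtrate used as stimulus; plate controls were PAF-stimulated DMSO wells for no effect and unstimulated DMSO wells for full effect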
# TRAIL sens C8 – caspase-8 TRAIL sensitization; NB7+C8 cells + TRAIL, ATPlite viability luminescence; 360,000 compounds, 1% hits; inhibition (viability loss, TRAIL sensitization), % at 10 µM;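 active = compounds causing at least 50% loss of cell viability in the single-dose screen, relative to plate controls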
# KKLEB tox – CF airway cell cytotoxicity counter-screen; KKLEB CF airway cells viability, ATPlite luminescence, overnight; active compounds read low; cells stimulated with P. aeruginosa culture filtrate; activity change (cytotoxicity), % at 5 µM; 360,000 compounds, 0.36% hits; AID 602141;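 active = corrected activity change at or below -50% at 5 µM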
# iPSC survival up – hiPSC single-cell survival enhancement | survival enhancement, % at 20 µM | AID 602274 | 360,000 compounds, 0.044% hits | ATPlite luminescence; 100% = ROCK inhibitor wells, 0% = DMSO; in the data active = survival enhancement above about 18%;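 also: cells exposed to compounds for 16 hours before the ATP read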
# PPC-1+TRAIL kill – PPC-1 cancer cell killing with TRAIL present. PPC-1 cells + TRAIL, ATPLite viability luminescence. cell killing (% activity), % at 4 µM or 5 µM. 220,000 compounds, 0.41% hits. AID 1443;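 active = cell killing above 50% in the first pass at 4 µM, then a duplicate retest at 5 µM averaging 50% or more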;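 also: plate controls were cells with TRAIL plus DMSO for no effect and medium-only wells lacking cells for full effect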
# HIF-2a inh – inhibitors of HIF-2a | 786-0 RCC cells HIF-2a reporter, luciferase luminescence, overnight | inhibition, % at 18.8 µM | 360,000 compounds, 0.72% hits;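 active = inhibition of the luminescence signal of 40% or more relative to plate controls, in a single-dose primary screen at 18.75 µM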
# Mdm2-MdmX confirm – Mdm2/MdmX (human) interaction inhibition, confirmed. shares compounds with HIF-2a inh. SaOS-2 split-luciferase Mdm2/MdmX complementation, luminescence. inhibition, % at 8 µM. 740 compounds, 99% hits. AID 504601;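 active = mean inhibition of the luminescence signal across two replicates at or above 26 percent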
# Target sequence (O15151 whole entry, looked up): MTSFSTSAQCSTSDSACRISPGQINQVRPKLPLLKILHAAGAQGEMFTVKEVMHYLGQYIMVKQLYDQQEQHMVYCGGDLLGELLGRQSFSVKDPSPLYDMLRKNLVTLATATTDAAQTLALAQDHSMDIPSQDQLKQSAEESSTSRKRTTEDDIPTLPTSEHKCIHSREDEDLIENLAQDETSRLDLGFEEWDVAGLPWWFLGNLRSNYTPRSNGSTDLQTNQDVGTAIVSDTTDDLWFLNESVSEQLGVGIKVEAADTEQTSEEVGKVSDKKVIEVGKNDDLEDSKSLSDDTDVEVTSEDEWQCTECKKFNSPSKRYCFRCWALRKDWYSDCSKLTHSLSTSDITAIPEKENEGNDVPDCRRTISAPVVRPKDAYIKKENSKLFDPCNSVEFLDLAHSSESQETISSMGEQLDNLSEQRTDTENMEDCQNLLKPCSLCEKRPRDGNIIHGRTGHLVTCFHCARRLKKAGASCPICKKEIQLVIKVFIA
# Target sequence (Q00987 whole entry, looked up): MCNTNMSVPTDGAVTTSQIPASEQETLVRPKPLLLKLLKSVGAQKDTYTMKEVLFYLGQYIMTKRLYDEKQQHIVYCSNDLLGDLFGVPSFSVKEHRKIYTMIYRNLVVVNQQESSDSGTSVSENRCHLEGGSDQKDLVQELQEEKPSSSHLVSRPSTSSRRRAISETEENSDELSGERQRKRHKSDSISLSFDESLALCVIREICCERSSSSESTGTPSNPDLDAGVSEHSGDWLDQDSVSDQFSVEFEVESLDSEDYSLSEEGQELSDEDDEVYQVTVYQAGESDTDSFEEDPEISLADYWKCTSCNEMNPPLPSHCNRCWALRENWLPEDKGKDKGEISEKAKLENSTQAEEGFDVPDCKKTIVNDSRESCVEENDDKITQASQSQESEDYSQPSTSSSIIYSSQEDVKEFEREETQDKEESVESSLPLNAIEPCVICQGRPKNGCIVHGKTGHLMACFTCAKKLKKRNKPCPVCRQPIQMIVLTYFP
# HIF-2a conf – HIF-2a inhibition, single concentration confirmation | inhibition, % at 18.8 µM | AID 651580 | shares compounds with HIF-2a inh | 786-0 RCC cells, HIF-2a luciferase reporter luminescence, overnight | 1,800 compounds, 56% hits;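 active = mean inhibition across four replicates of at least 40 percent at the single tested concentration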
# HIF-1a cs – inhibits HIF-1a reporter, a counter-screen for HIF-2a inhibitors. shares compounds with HIF-2a inh. MiaPaCa-2 HIF-1a luciferase reporter, desferoxamine, overnight. inhibition, % at 18.8 µM. 1,800 compounds, 72% hits;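 active = mean inhibition of the reporter signal across four replicates at the single tested dose of 50% or more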
# Starred values were filed as active, the others as inactive; . = no result shown. An excerpt weighted towards active compounds, which were near 2.2% of everything screened.
SMILES,CF NFkB inh,TRAIL sens C8,KKLEB tox,iPSC survival up,PPC-1+TRAIL kill,HIF-2a inh,HIF-2a conf,HIF-1a cs,others
O=C(/C=C/c1c(F)cccc1Cl)c1ccc(O)cc1,20,21,1,0,13,-98,.,.,Mdm2-MdmX confirm=50*
CCn1cc([N+](=O)[O-])c(C(=O)Nc2ccn(Cc3ccccc3F)n2)n1,10,-6,6,0,1,8,.,.,
CCC(C)[C@H]1CN=C(N)N1CCc1cccc(F)c1 (some centres not stated),-4,12,16,2,.,14,.,.,
O=C(CN1C(=O)c2ccccc2S1(=O)=O)c1ccccc1Cl,12,46,-7,0,.,48*,75*,68*,
Cc1cccc(C2(c3cccc(C)c3)CC2C(=O)Nc2ccc([N+](=O)[O-])cc2O)c1 (configuration not stated),58*,39,-62*,0,4,22,.,.,Mdm2-MdmX confirm=100*
CCOC(=O)COc1ccc(S(=O)(=O)N2CCN(c3ccccc3F)CC2)cc1,6,-10,5,0,-16,47*,13,-1,
Cc1cccc(Oc2sc(C(=O)c3ccccc3)c(N)c2C#N)c1,37,12,-26,8,-15,43*,20,43,
CCOC(=O)C(CC)(CC)C(=O)/C=C/c1cccc(Br)c1,24,-10,1,-4,.,87*,69*,104*,
C=CCn1c(C)cc(C(=O)CN2C(=O)c3ccccc3S2(=O)=O)c1C,-14,83*,-5,0,.,95*,99*,104*,Mdm2-MdmX confirm=74*
N#Cc1ccc(CSc2nnc(-c3c[nH]c4ccccc34)n2-c2ccccc2)cc1,0,-2,3,0,7,47*,30,71*,
N#CC1(NC(=O)CN2C(=O)c3ccccc3C2=O)CCCCC1,-3,0,8,0,.,18,.,.,
Cc1cc(F)ccc1S(=O)(=O)N1CCCOC1CNC(=O)C(=O)NC1CC1 (configuration not stated),-20,4,4,1,.,11,.,.,
O=C(NCc1cccnc1)C1CCN(S(=O)(=O)c2cc(Cl)ccc2Cl)CC1,-5,3,-5,0,.,20,.,.,
CCN(CC(=O)Nc1ccc(NC(C)=O)cc1)C(=O)/C=C/c1ccc(S(=O)(=O)N2CCCCCC2)cc1,16,8,-16,0,.,42*,16,28,
COc1cc2c3nnc(-c4ccc(F)cc4)c-3cn(Cc3cccc(F)c3)c2cc1OC,-52,-9,-4,-5,46,27,.,.,Mdm2-MdmX confirm=103*
O=C(OCC(=O)N1CCN(c2ccccc2)CC1)C1=COCCO1,5,-8,2,2,10,-31,.,.,
CCCCn1c(NC(=O)c2ccccc2)nc2ccccc21,7,4,4,0,-5,-45,.,.,
CC(C)c1ccc(/C=C/C(=O)NC(=S)NN2CCOCC2)cc1,-24,-23,15,0,.,41*,-15,-14,
CC(=O)c1ccc(NC(=O)c2noc3c2CCC3)cc1,-38,39,30,-1,35,49*,72*,61*,
COc1cc(OC)cc(-c2cc3nc(C)c(CCC(=O)NC(C)CCc4ccco4)c(C)n3n2)c1 (configuration not stated),-8,-7,-6,-1,-15,39,.,.,
CCCCn1c(NC(=S)Nc2ccccc2)nc2ccccc21,-1,-17,5,-2,-7,42*,-10,50*,
CCN(CC(=O)NC(C)(C)C)Cc1cc(=O)n2c(-c3ccccc3)csc2n1,-3,-7,0,1,.,15,.,.,
Cc1ccc(C(=O)N/C(=C\c2ccc(-c3ccc(Cl)cc3)o2)C(=O)NCCCN(C)C)cc1,23,20,-20,-2,-8,15,.,.,Mdm2-MdmX confirm=103*
N#Cc1cc2c(nc1SC1CC(=O)N(c3ccccc3)C1=O)CCC2 (configuration not stated),9,26,-4,1,-6,59*,83*,63*,
C[C@@H]1CN([C@@H](C)CO)S(=O)(=O)c2ccc(Br)cc2O[C@H]1CN(C)C(=O)c1ccccc1F,32,5,-16,0,.,10,.,.,
SMILES,CF NFkB inh,TRAIL sens C8,KKLEB tox,iPSC survival up,PPC-1+TRAIL kill,HIF-2a inh,HIF-2a conf,HIF-1a cs,others
COc1cccc2sc3ccc(C#Cc4ccc(N)cc4)cc3c(=O)c12,-47,14,-4,-1,.,-296,.,.,
CCC(=O)OCCNc1cc(Sc2nccn2C)c2nonc2c1[N+](=O)[O-],89*,18,-78*,0,16,91*,80*,105*,
Cc1c(C(=O)Nc2ccc(Br)cc2)cnn1C,-8,6,5,4,29,-202,.,.,
O=C(NCCN1C(=O)S/C(=C\c2ccc(Cl)c([N+](=O)[O-])c2)C1=O)C1=COCCO1,8,55*,16,10,.,44*,-2,104*,
CCOC(=O)/C(=C/c1ccc(OC(F)F)cc1)C1=Nn2c(nnc2-c2ccc(Cl)cc2)SC1,92*,90*,-104*,-1,.,88*,43*,105*,
COc1ccc2[nH]c3c(=O)n(/N=C/[C@H]4C(C)C=C(C)CC4C)c(=O)[nH]c3c2c1 (some centres not stated),6,27,-12,1,6,58*,-2,100*,
CCOC(=O)/C(=C\c1ccc(Cl)cc1)c1nc2sc(C)c(C)c2c(=O)[nH]1,80*,13,-57*,0,-14,94*,98*,107*,
O=C(c1cccc(S(=O)(=O)NCc2ccccc2)c1)N1CCCC(C(F)(F)F)C1 (configuration not stated),12,-15,-5,2,.,4,.,.,
O=C(O)CSc1ncnc2sc3c(c12)CCCC3,36,2,-2,0,-45,3,.,.,
COc1ccc2nc3cc(Cl)ccc3c(C#N)c2c1,-27,-5,10,1,10,-41,.,.,
CCCCCCc1cc2cc(-c3nnc(-c4cc(OC)c(OC)c(OC)c4)o3)c(=O)oc2cc1O,.,.,.,.,17,.,.,.,
Cn1c2c(c(=O)n(C)c1=O)C(C(F)(F)F)(C(F)(F)F)N=C(c1ccc(Cl)cc1)N2,67*,51*,-50,1,39,12,.,.,Mdm2-MdmX confirm=97*

# Assay outcomes from PubChem.
